From PubChem
Prx2 Sm inh – inhibitors of Schistosoma mansoni peroxiredoxin 2; hit rate 0.07% among 65,000; AID 448; S. mansoni Prx2 activity coupled to TGR/GSH (TGR is thioredoxin glutathione reductase), NADPH fluorescence loss, qHTS; Potency, µM
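qHTS, coupled TGR/Prx2 format; 15 min compound preincubation at RT; reaction started with H2O2 (2.5 mM aliquot); kinetic NADPH fluorescence decrease, ex 365/em 450 nm.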
AmpC nodet inh – blocks E. coli AmpC beta-lactamase in absence of detergent | P00811 | AmpC nitrocefin hydrolysis, absorbance 480 nm, no detergent | Potency, µM (top dose mostly 28.7 µM), inactives show at the top dose activity change, negative = inhibition | hit rate 1.8% among 71,000 | AID 585; further: % of control where 0% means no effect
Target sequence (P00811 whole entry, looked up): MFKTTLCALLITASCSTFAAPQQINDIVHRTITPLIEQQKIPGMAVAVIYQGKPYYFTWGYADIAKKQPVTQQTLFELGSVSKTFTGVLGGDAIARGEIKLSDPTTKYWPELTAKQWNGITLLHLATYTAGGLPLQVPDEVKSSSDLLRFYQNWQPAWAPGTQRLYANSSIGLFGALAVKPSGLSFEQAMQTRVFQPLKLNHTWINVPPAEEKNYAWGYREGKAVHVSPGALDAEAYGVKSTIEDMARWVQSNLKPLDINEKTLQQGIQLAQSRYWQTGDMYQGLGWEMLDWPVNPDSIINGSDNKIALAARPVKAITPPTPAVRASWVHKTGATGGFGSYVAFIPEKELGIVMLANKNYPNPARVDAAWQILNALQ
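Enzyme, pH 7.0 phosphate. Compound titrations were pre-incubated with AmpC for 15 min at room temperature before nitrocefin (stock 800 uM) addition; product formation was recorded at 480 nm every 20 s for 4 min.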
LT uptake inh – inhibitors of anthrax lethal toxin internalization | Cells, anthrax lethal toxin internalization, FRET ratio (460/530) | Potency, µM (highest dose often 40 µM), for the others: at the top dose activity change, negative = inhibition, usual class: inhibitors | hit rate 0.67% among 70,000; further: on the % scale 0 is the no-effect control and ±100 the full control effect; nearly all actives have a fitted effect of over 50% in size
AmpC inh det – AmpC beta-lactamase inhibition, detergent assay; P00811; purified AmpC, nitrocefin hydrolysis with detergent; Potency, µM (highest dose often 28.7 µM), without a hit: at the top dose activity change, negative = inhibition; hit rate 0.09% among 71,000; AID 584; active means well fitted curve in the direction sought with a large enough effect; inconclusive means small, poorly fitted or top-dose-only effect; further: on the % scale 0 is the no-effect control and ±100 the full control effect
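E. coli AmpC (5.3 nM) in 20 mM phosphate pH 7.0 with 0.01% Triton X-100, preincubated 15 min RT with compound; nitrocefin (2 uL of 800 uM stock) hydrolysis followed by 480 nm absorbance every 20 s over 4 min.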
* hit, by the source's call; ! = a repeat was not active; [ ] = another dose, or the depositor's remark. An excerpt weighted towards active compounds, which were near 2.4% of everything screened. Unless noted, the call rests on the fitted dose curve. Potency means the concentration at half of the fitted maximal effect.

For O=C(O)[C@@H]1[C@H](C(=O)O)[C@]2(Cl)C(Cl)=C(Cl)[C@@]1(Cl)C2(Cl)Cl the results were Prx2 Sm inh >57, AmpC nodet inh -11%[5.75 µM], LT uptake inh -6%[8 µM] and AmpC inh det -5%[5.75 µM].
Screening O=C(Nc1nnc(N2CCCCCC2)s1)c1cc(-c2ccc(Br)cc2)on1 returned Prx2 Sm inh >57, AmpC nodet inh 4µM*[single pt active], LT uptake inh -11% and AmpC inh det 11%.
Screening Oc1ccc(Cl)cc1-c1cc(-c2ccccc2)n[nH]1 returned Prx2 Sm inh >57, AmpC nodet inh 4µM*[single pt active], LT uptake inh inconclusive and AmpC inh det 19%.
For O=C(Cn1c(=O)oc2cc(S(=O)(=O)N3CCCC3)ccc21)Nc1ccc(C(F)(F)F)cc1 the results were Prx2 Sm inh >57, AmpC nodet inh 10µM*[single pt active], LT uptake inh -17% and AmpC inh det 19%.
`COC(=O)CCc1nc2ccccc2[nH]c1=O` gave Prx2 Sm inh >57, AmpC nodet inh -5%, LT uptake inh 0% and AmpC inh det 4%.
For O=c1[nH]c(CN2CCc3ccccc32)nc2scc(-c3cccs3)c12 the results were Prx2 Sm inh >57, AmpC nodet inh 0.79µM*, LT uptake inh inconclusive and AmpC inh det -4%.
`CC(C)C[C@H](NC(=O)[C@@H](O)[C@@H](N)Cc1ccccc1)C(=O)O` gave Prx2 Sm inh >57, AmpC nodet inh -3%, LT uptake inh inconclusive and AmpC inh det -2%.
Screening CCc1cccc(OCC(=O)Nc2ccc(S(=O)(=O)Nc3onc(C)c3C)cc2)c1 returned Prx2 Sm inh >57, AmpC nodet inh 4µM*[single pt active], LT uptake inh -8% and AmpC inh det 12%.
Screening CC(=O)OCC1=C(C(=O)O)N2C(=O)[C@@H](N)[C@@H]2SC1 returned Prx2 Sm inh >57, AmpC nodet inh 5µM*, LT uptake inh 7%[3.58 µM] and AmpC inh det inconclusive.
CCn1ccnc1C(O)c1cccc(OC)c1OC (centres undefined) was read as Prx2 Sm inh >57, AmpC nodet inh 4µM*[single pt active], LT uptake inh -9% and AmpC inh det 12%.
Screening COc1cccc(NC(=O)n2nc(N)cc2-c2ccc(Cl)cc2)c1 returned Prx2 Sm inh >57, AmpC nodet inh 4µM*[single pt active], LT uptake inh inconclusive and AmpC inh det 10%.
CC1=C/C(=C(/c2ccc(O)c(C)c2)c2ccccc2C(=O)O)C=CC1=O was read as Prx2 Sm inh >57, AmpC nodet inh -10%[5.75 µM], LT uptake inh -15%[8 µM] and AmpC inh det -5%[5.75 µM].
Screening CO[C@@H]1/C=C\O[C@]2(C)Oc3c(C)c(O)c4c(O)c(cc(O)c4c3C2=O)NC(=O)/C(C)=C\C=C/[C@H](C)[C@@H](O)[C@H](C)[C@H](O)[C@H](C)[C@H](OC(C)=O)[C@@H]1C returned Prx2 Sm inh >57, AmpC nodet inh 16%[5.75 µM], LT uptake inh 3%[8 µM] and AmpC inh det -3%[5.75 µM].
`CC1CC(C)CN(C(=O)C(NS(=O)(=O)c2ccc3c(c2)oc(=O)n3C)C(C)C)C1` (centres undefined) gave Prx2 Sm inh >57, AmpC nodet inh 4µM*[single pt active], LT uptake inh -6% and AmpC inh det 13%.
Screening N#Cc1nc(-c2ccccc2F)oc1NCc1cccc2c1OCO2 returned Prx2 Sm inh >57, AmpC nodet inh 13%, LT uptake inh 11% and AmpC inh det -4%.
COC(=O)c1cc(-c2ccc(OC)c(OC)c2)on1 was read as Prx2 Sm inh >57, AmpC nodet inh 10%, LT uptake inh -2% and AmpC inh det 0%.
`Cc1cc2nc(SCC(=O)Nc3nonc3C)c3c(c2cc1C)CCCC3` gave Prx2 Sm inh >57, AmpC nodet inh 13µM*, LT uptake inh -17% and AmpC inh det 1%.
O=C(C1CCN(S(=O)(=O)c2cccc3cccnc23)CC1)N1CC=C(c2ccccc2)CC1 was read as Prx2 Sm inh >57, AmpC nodet inh 34%, LT uptake inh 13µM* and AmpC inh det 2%.
For Cc1c(C(=O)Nc2ccc3c(c2)OCCO3)sc2nc(-c3ccccc3)cn12 the results were Prx2 Sm inh >57, AmpC nodet inh 55%, LT uptake inh 10µM* and AmpC inh det -8%.
Screening CCOC(=O)C1CCCN(c2ncnc3c2oc2ccccc23)C1 (centres undefined) returned Prx2 Sm inh >57, AmpC nodet inh 69%, LT uptake inh 6% and AmpC inh det -1%.
Screening Cc1ccnc(N2C(=O)c3ccccc3C2Nc2cccc(C)c2C)c1 (centres undefined) returned Prx2 Sm inh >57, AmpC nodet inh 13%, LT uptake inh -5% and AmpC inh det 10%.
Cc1csc(Sc2nc3c(c(=O)[nH]c(=O)n3C)n2CCCc2ccccc2)n1 was read as Prx2 Sm inh >57, AmpC nodet inh 16µM*[single pt active], LT uptake inh -13% and AmpC inh det -5%.
CCOCCCNC(=O)c1cc2c(-c3ccc(Cl)cc3)nn(C)c2s1 was read as Prx2 Sm inh >57, AmpC nodet inh 130%, LT uptake inh -10% and AmpC inh det 8%.
COc1ccc(Br)cc1C1CC(=O)N2CN(C)CSC2=C1C#N (centres undefined) was read as Prx2 Sm inh >57, AmpC nodet inh 4µM*[single pt active], LT uptake inh -12% and AmpC inh det 13%.
Screening O=C(CSc1nc2ccccc2c(=O)[nH]1)N1CCCCC1 returned Prx2 Sm inh >57, AmpC nodet inh 4µM*[single pt active], LT uptake inh 2% and AmpC inh det 8%.
For Cc1ccc(Cn2ccc(NC(=O)c3cc(-c4ccc(Cl)cc4)on3)n2)cc1 the results were Prx2 Sm inh >57, AmpC nodet inh -10%, LT uptake inh -3% and AmpC inh det 9%.
For CC(=O)OC[C@@H]1O[C@H](CCO/N=C(\C)CCN2CCCCc3nc(C)c(C)cc32)C=C[C@@H]1OC(C)=O the results were LT uptake inh -2%[1.6 µM].
`N#CSCSC#N` gave AmpC nodet inh -10%, LT uptake inh inconclusive and AmpC inh det 6%.
Screening N#Cc1c(-c2ccccc2)no[n+]1[O-] returned Prx2 Sm inh 8.7*, AmpC nodet inh 3%, LT uptake inh -5% and AmpC inh det 0%.
Screening O=C(c1ccco1)N1CCN(C(=O)c2cc3c(s2)-c2ccccc2OC3)CC1 returned Prx2 Sm inh >57, AmpC nodet inh 136%, LT uptake inh -19% and AmpC inh det 11%.
Screening CC(C)[C@@H]1O[C@H](/C=C\c2ccccc2)OCC1(C)C returned Prx2 Sm inh >57, AmpC nodet inh 8%[5.75 µM], LT uptake inh 3%[8 µM] and AmpC inh det -3%[5.75 µM].
Screening Cc1oc2c(O)c(O)ccc2c(=O)c1-c1cnn(-c2ccccc2)c1 returned AmpC nodet inh -7%, LT uptake inh 7.9µM* and AmpC inh det 3%.
`Cc1ccc(CNc2ccc(N3CCOCC3)cc2)s1` gave Prx2 Sm inh >57, AmpC nodet inh 39%, LT uptake inh -12% and AmpC inh det -5%.
Screening COC(=O)N[C@H](c1ccccc1)[C@@]1(C)C[C@@H]1[C@@H](C)C(=O)Nc1ccc2ccccc2c1 returned Prx2 Sm inh >57, AmpC nodet inh 16%, LT uptake inh 10µM* and AmpC inh det -4%.
